From PubChem BioAssay AID1159580 (chemical genetic matrix, 2015)
The campaign covered roughly 5,500 compounds. About 2,000 (36%) were called active. Inconclusive results (about 18%) are left out. Cut-off read from the data, not from the text of the source: active = normalized growth mostly below about 0.91 (no sharp cut-off); inconclusive = no clear call, values can overlap the other calls; inactive = mostly above about 0.92. The list shows a part of the results.

Experiment: chemical genetic growth profiling, strain panel (AID 1159580);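 note: tested at 20 µM; growth read once vehicle control cultures reached saturation at 30 °C; 1 = growth at the plate median or of vehicle wells; lower values mean less growth of the strain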
Settings: growth OD

Measured: normalized growth

N[C@@H](C(=O)O)[C@@H](O)[C@H](O)[C@H](O)CO
inactive: S. cerevisiae deletion strains, locus YJR066W, strain TOR1, stronger effect = lower value 0.985 | S. cerevisiae deletion strains, locus YJR075W, strain HOC1, stronger effect = lower value 1.02 | S. cerevisiae deletion strains, locus YKL009W, strain mrt4, stronger effect = lower value 1 | S. cerevisiae deletion strains, locus YKL068W, stronger effect = lower value 1.01 | S. cerevisiae deletion strains, locus YKL085W, strain MDH1 (second series), stronger effect = lower value 1.02 | S. cerevisiae deletion strains, locus YKL085W, strain MDH1, stronger effect = lower value 1.02 | S. cerevisiae deletion strains, locus YKL160W, strain elf1, stronger effect = lower value 1.03 | S. cerevisiae deletion strains, locus YKL190W, strain CNB1, stronger effect = lower value 1.01 | S. cerevisiae deletion strains, locus YKR001C, strain vps1, stronger effect = lower value 1.04 | S. cerevisiae deletion strains, locus YKR026C, strain gcn3, stronger effect = lower value 1.04 | S. cerevisiae deletion strains, locus YKR091W, strain srl3, stronger effect = lower value 1.02 | S. cerevisiae deletion strains, locus YLL001W, strain dnm1, stronger effect = lower value 1.03 | S. cerevisiae deletion strains, locus YLL026W, stronger effect = lower value 1.03 | S. cerevisiae deletion strains, locus YLL041C, strain sdh2, stronger effect = lower value 1.02 | S. cerevisiae deletion strains, locus YLR027C, strain aat2, stronger effect = lower value 1.02 | S. cerevisiae deletion strains, locus YLR039C, strain RIC1, stronger effect = lower value 1.1 | S. cerevisiae deletion strains, locus YLR058C, strain SHM2, stronger effect = lower value 1.01 | S. cerevisiae deletion strains, locus YLR102C, strain apc9, stronger effect = lower value 1.01 | S. cerevisiae deletion strains, locus YLR113W, strain HOG1, stronger effect = lower value 1.07 | S. cerevisiae deletion strains, locus YLR221C, strain rsa3, stronger effect = lower value 1.03 | S. cerevisiae deletion strains, locus YLR258W, strain gsy2, stronger effect = lower value 1.01 | S. cerevisiae deletion strains, locus YLR262C, strain YPT6 (second series), stronger effect = lower value 1.06 | S. cerevisiae deletion strains, locus YLR262C, strain YPT6, stronger effect = lower value 1.14 | S. cerevisiae deletion strains, locus YLR268W, strain sec22, stronger effect = lower value 1.04 | S. cerevisiae deletion strains, locus YLR320W, strain mms22, stronger effect = lower value 1.03 | S. cerevisiae deletion strains, locus YLR330W, strain CHS5, stronger effect = lower value 1.01 | S. cerevisiae deletion strains, locus YLR342W, strain FKS1 (second series), stronger effect = lower value 1.01 | S. cerevisiae deletion strains, locus YLR342W, strain FKS1, stronger effect = lower value 1.03 | S. cerevisiae deletion strains, locus YLR357W, strain rsc2, stronger effect = lower value 1.04 | S. cerevisiae deletion strains, locus YLR370C, strain arc18, stronger effect = lower value 1.02 | S. cerevisiae deletion strains, locus YLR371W, strain rom2, stronger effect = lower value 1.02 | S. cerevisiae deletion strains, locus YLR384C, strain iki3, stronger effect = lower value 1.02 | S. cerevisiae deletion strains, locus YLR418C, strain cdc73, stronger effect = lower value 1.01 | S. cerevisiae deletion strains, locus YML016C, strain PPZ1, stronger effect = lower value 1.01 | S. cerevisiae deletion strains, locus YML032C, strain rad52, stronger effect = lower value 0.989 | S. cerevisiae deletion strains, locus YML120C, strain ndi1, stronger effect = lower value 1.03 | S. cerevisiae deletion strains, locus YML124C, strain tub3, stronger effect = lower value 1.02 | S. cerevisiae deletion strains, locus YMR058W, strain fet3, stronger effect = lower value 1.03 | S. cerevisiae deletion strains, locus YMR078C, strain ctf18, stronger effect = lower value 1.03 | S. cerevisiae deletion strains, locus YMR125W, strain sto1, stronger effect = lower value 1.02 | S. cerevisiae deletion strains, locus YMR129W, stronger effect = lower value 1.03 | S. cerevisiae deletion strains, locus YMR205C, strain PFK2, stronger effect = lower value 1.03 | S. cerevisiae deletion strains, locus YMR223W, strain ubp8, stronger effect = lower value 1.01 | S. cerevisiae deletion strains, locus YMR231W, strain pep5, stronger effect = lower value 1 | S. cerevisiae deletion strains, locus YMR307W, strain GAS1, stronger effect = lower value 0.992 | S. cerevisiae deletion strains, locus YNL067W, strain RPL9B, stronger effect = lower value 1.01 | S. cerevisiae deletion strains, locus YNL071W, strain lat1, stronger effect = lower value 1.03 | S. cerevisiae deletion strains, locus YNL153C, strain GIM3, stronger effect = lower value 1.01 | S. cerevisiae deletion strains, locus YNL183C, strain NPR1, stronger effect = lower value 0.989 | S. cerevisiae deletion strains, locus YNL209W, strain ssb2, stronger effect = lower value 1.02 | S. cerevisiae deletion strains, locus YNL233W, strain BNI4, stronger effect = lower value 1.02 | S. cerevisiae deletion strains, locus YNL248C, strain rpa49, stronger effect = lower value 1.04 | S. cerevisiae deletion strains, locus YNL250W, strain rad50, stronger effect = lower value 1.03 | S. cerevisiae deletion strains, locus YNL271C, strain bni1, stronger effect = lower value 1.03 | S. cerevisiae deletion strains, locus YNL298W, strain CLA4, stronger effect = lower value 1.02 | S. cerevisiae deletion strains, locus YNL307C, strain MCK1, stronger effect = lower value 1.02 | S. cerevisiae deletion strains, locus YNL322C, strain KRE1 (second series), stronger effect = lower value 1.03 | S. cerevisiae deletion strains, locus YNR049C, strain mso1, stronger effect = lower value 1.04 | S. cerevisiae deletion strains, locus YNR052C, strain pop2, stronger effect = lower value 1.01 | S. cerevisiae deletion strains, locus YOL006C, strain TOP1, stronger effect = lower value 1.06 | S. cerevisiae deletion strains, locus YOL012C, strain htz1 0.92 | S. cerevisiae deletion strains, locus YOL147C, strain pex11, stronger effect = lower value 1.01 | S. cerevisiae deletion strains, locus YOR001W, strain rrp6, stronger effect = lower value 1.05 | S. cerevisiae deletion strains, locus YOR061W, strain CKA2, stronger effect = lower value 1.02 | S. cerevisiae deletion strains, locus YOR069W, strain VPS5, stronger effect = lower value 1.01 | S. cerevisiae deletion strains, locus YOR070C, strain gyp1, stronger effect = lower value 1.02 | S. cerevisiae deletion strains, locus YOR080W, strain dia2, stronger effect = lower value 1.04 | S. cerevisiae deletion strains, locus YOR083W, strain WHI5, stronger effect = lower value 1.02 | S. cerevisiae deletion strains, locus YOR106W, strain vam3, stronger effect = lower value 1.07 | S. cerevisiae deletion strains, locus YOR136W, strain idh2, stronger effect = lower value 1.02 | S. cerevisiae deletion strains, locus YOR144C, strain elg1, stronger effect = lower value 1.01 | S. cerevisiae deletion strains, locus YOR184W, strain ser1, stronger effect = lower value 1.03 | S. cerevisiae deletion strains, locus YOR231W, strain MKK1, stronger effect = lower value 1.08 | S. cerevisiae deletion strains, locus YOR265W, strain rbl2, stronger effect = lower value 1.02 | S. cerevisiae deletion strains, locus YOR270C, strain vph1, stronger effect = lower value 1.12 | S. cerevisiae deletion strains, locus YOR290C, strain snf2, stronger effect = lower value 1.02 | S. cerevisiae deletion strains, locus YOR316C, strain cot1, stronger effect = lower value 1.02 | S. cerevisiae deletion strains, locus YPL051W, strain arl3, stronger effect = lower value 1.02 | S. cerevisiae deletion strains, locus YPL055C, strain LGE1, stronger effect = lower value 1.02 | S. cerevisiae deletion strains, locus YPL078C, strain atp4, stronger effect = lower value 1.01 | S. cerevisiae deletion strains, locus YPL106C, strain sse1, stronger effect = lower value 1.01 | S. cerevisiae deletion strains, locus YPL240C, strain hsp82, stronger effect = lower value 1.02 | S. cerevisiae deletion strains, locus YPL256C, strain CLN2, stronger effect = lower value 1.03 | S. cerevisiae deletion strains, locus YPR119W, strain clb2, stronger effect = lower value 1.02 | S. cerevisiae deletion strains, locus YPR141C, strain kar3, stronger effect = lower value 1.02 | S. cerevisiae deletion strains, locus YPR163C, strain tif3, stronger effect = lower value 1.03 | S. cerevisiae deletion strains, locus YPR167C, strain met16, stronger effect = lower value 1.02 | S. cerevisiae deletion strains, strain wtn01, stronger effect = lower value 1.05 | S. cerevisiae strains, strain wild type, stronger effect = lower value 1.01
